# Most compounds without a hit are left out; they make up all but 28% or so of the library.
# PLK1 inh: inhibitors of human PLK1 kinase; recombinant PLK1 kinase, TR-FRET peptide phosphorylation; inhibition, % at 10 µM; actives 0.53% (n = 97,000);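 active = inhibition of 50% or more in the single-concentration screen; inactive = inhibition below 50%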;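 also: 0% = DMSO max control and 100% = H-89 dihydrochloride min control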
# Target sequence (P53350 whole entry, looked up): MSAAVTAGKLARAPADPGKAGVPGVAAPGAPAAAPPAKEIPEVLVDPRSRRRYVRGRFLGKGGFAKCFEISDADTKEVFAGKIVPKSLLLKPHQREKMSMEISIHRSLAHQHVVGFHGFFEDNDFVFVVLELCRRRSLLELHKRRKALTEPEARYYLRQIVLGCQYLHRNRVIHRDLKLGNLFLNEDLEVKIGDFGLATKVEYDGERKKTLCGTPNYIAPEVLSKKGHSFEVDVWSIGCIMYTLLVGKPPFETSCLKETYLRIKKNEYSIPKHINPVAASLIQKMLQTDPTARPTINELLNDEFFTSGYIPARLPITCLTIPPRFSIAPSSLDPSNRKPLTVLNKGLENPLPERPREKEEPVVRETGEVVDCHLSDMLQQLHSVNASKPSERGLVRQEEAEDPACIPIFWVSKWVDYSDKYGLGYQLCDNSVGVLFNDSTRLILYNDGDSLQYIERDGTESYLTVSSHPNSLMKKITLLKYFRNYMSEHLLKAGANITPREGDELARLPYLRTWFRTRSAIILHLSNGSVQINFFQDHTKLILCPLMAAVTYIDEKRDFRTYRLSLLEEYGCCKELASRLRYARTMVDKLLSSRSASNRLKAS
# CYP2C9 inh: blocks human cytochrome P450 2C9; CYP2C9 Supersomes, luciferin-H conversion, luminescence; actives 20% (n = 96,000); AID 777; P11712; inhibition, % at 5 µM;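 active = blocking of liver enzyme CYP2C9 beyond about 50% at 5 µM, limit read from the data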
# CYP2C9 act: activators of human CYP2C9. recombinant CYP2C9, luciferin-H conversion, luminescence; stronger effect = higher value; factor 1 = untreated enzyme, 0 = blocked. AID 1024. activation factor at 5 µM. actives 1.4% (n = 96,000). P11712;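 active = activation factor of 2 or more for CYP2C9 at a 5 µM dose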;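 also: 0 = sulfaphenazole-blocked wells and 1 = vehicle-only wells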
# CYP2C19 inhib: inhibitors of human CYP2C19. actives 21% (n = 96,000). inhibition, % at 5 µM. P33261. CYP2C19 Supersomes, luciferin-H EGE luminescence, 30 min;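 active = CYP2C19 inhibition above a set limit at 5 µM in the primary screen, cut at about 50% in these data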;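 also: plate controls were negative control wells for no effect and 2.5 mM tranylcypromine positive control for full effect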
# PLK1 PBD inh: blocks phosphopeptide binding to human Plk1 polo box domain; P53350; Plk1 PBD phosphopeptide binding, fluorescence polarization; inhibition, %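 (tested at about 20 µM)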; actives 0.13% (n = 97,000); AID 693; in the data active = inhibition above about 34%, passing the limit was not always enough
# CYP2C19 activ: cytochrome P450 2C19 (human) activation. P33261. recombinant CYP2C19, luciferin-H EGE luminescence; stronger effect = higher value; 0 = fully inhibited enzyme, 1 = untreated enzyme. activation factor at 5 µM. 96,000 tested, under 10 active. AID 1025;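 active = activation factor of at least 2 at 5 µM in the primary screen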;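 also: 0 = wells with 2.5 mM tranylcypromine and 1 = vehicle-only wells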
# Starred values were filed as active, the others as inactive; . = no result given.
SMILES,PLK1 inh,CYP2C9 inh,CYP2C9 act,CYP2C19 inhib,PLK1 PBD inh,CYP2C19 activ
CCOc1ccc(C(=O)OCC(=O)NCc2ccco2)cc1OCC,-10,-6,1.1,70*,-17,0.3
COc1cccc(C2CC(=O)N3CN(c4ccccc4F)CSC3=C2C#N)c1 (stereo not given),-22,84*,0.2,68*,6,0.3
Cc1ccc(NC(=O)CSc2nnc(CCCCCNC(=O)OC(C)(C)C)o2)c(C)c1,-11,.,.,.,-18,.
CCOC(=O)c1cccc(NC(=O)C(C)N2C(=O)c3ccccc3C2=O)c1 (stereo not given),-12,97*,0,57*,2,0.4
COc1cccc(CN2CCN(c3ncccn3)CC2)c1,-18,10,0.9,56*,-23,0.4
COc1cc(C(=O)Nc2ccc(NC(=O)c3ccco3)nc2)cc(OC)c1OC,-22,20,0.8,10,-12,0.9
Cc1nc2ccccc2n1CC(=O)NCc1ccccc1,2,-1,1,9,-4,0.9
COc1ccc(CNC(=O)CSCc2cnn(-c3ccccc3)c2-n2cccc2)cc1,-13,98*,0,96*,-16,0
NS(=O)(=O)c1cccnc1Nc1ccc(Cl)c(Cl)c1,-4,43,0.6,50,-3,0.5
CCCCn1c(CN2C(=O)c3ccccc3C2=O)nc2ccccc2c1=O,2,28,0.7,6,9,0.9
O=C(CCCC(=O)N(CC(=O)NC1CCCCC1)Cc1ccccc1)Nc1ccccn1,-8,10,0.9,30,4,0.7
CN(Cc1ccccc1)S(=O)(=O)c1ccc(NC(=O)C2CCCO2)cc1 (stereo not given),.,55*,0.5,12,.,0.9
CCOc1cc(C2NC(=O)NC(O)(C(F)(F)F)C2C(=O)c2ccc(OC)cc2)ccc1O (stereo not given),-1,8,0.9,11,-5,0.9
O=C(O)C1CCCN1C(=O)OCc1ccccc1 (stereo not given),-4,-1,1,-5,-7,1
NC(=O)C1CCN(c2oc(-c3ccccc3F)nc2S(=O)(=O)c2ccc(Cl)cc2)CC1,-15,29,0.7,52*,8,0.5
Cc1ccc2[nH]c3c(=O)n(CCCN4CCOCC4)cnc3c2c1,-5,-1,1,68*,-3,0.3
CCN(CC)c1nc(=S)nc(NC(C)(C)C)[nH]1,2,5,0.9,-2,-1,1
COc1ccc(S(=O)(=O)N2CCOCC2)cc1C(C)C,-7,-21,1.2,6,-41,0.9
CCCCC(=O)NC(c1ccco1)c1c(O)ccc2ccccc12 (stereo not given),-5,70*,0.3,49,-14,0.5
COc1ccc(OC)c(NC(=O)Cn2cc(C#N)c3cc(Br)ccc32)c1,-4,99*,0,93*,-4,0.1
Cc1ccc(NC(=O)c2ccco2)c(NC(=O)Cc2cccs2)c1,2,2,1,15,-18,0.8
Cc1cccc(N2CCN(C(=O)Cn3cnc4c3c(=O)n(C)c(=O)n4C)CC2)c1C,-6,.,.,.,-19,.
CN(C(=O)C1CCOC1)c1nnc(-c2ccccn2)s1 (stereo not given),-7,-6,1.1,-4,-9,1
Cc1ccccc1N(C(=O)c1cccs1)c1nc2ccccc2s1,-15,88*,0.1,49,-22,0.5
CC(CO)Nc1nc(SCc2ccccc2)nc2sc3c(c12)CCC3 (stereo not given),-8,56*,0.4,24,-27,0.8
SMILES,PLK1 inh,CYP2C9 inh,CYP2C9 act,CYP2C19 inhib,PLK1 PBD inh,CYP2C19 activ
COc1cc(/C=N/NC(=O)c2cccnc2)ccc1OS(=O)(=O)c1ccc(F)cc1,-7,83*,0.2,67*,-15,0.3
Cc1ccc(C(=O)N2CCN(c3cccc(Cl)c3)CC2)cc1C,.,-32,1.3,71*,.,0.3
CC(=O)COc1ccc2c3c(c(=O)oc2c1)CCCC3,-3,42,0.6,64*,-16,0.4
CCOC(=O)COc1c(C=O)cc(Br)cc1OC,-11,-98,2*,56*,-25,0.4
CCOC(=O)c1oc2cccc(O)c2c1CN1CCOCC1,-8,37,0.6,60*,-19,0.4
Nc1cc(C(=O)O)ccc1N1CCCCCC1,28,-11,1.1,-5,11,1.1
CCCCCOc1ccc(NC(=O)CCCC(=O)O)cc1,-5,1,1,-6,19,1.1
Cc1c(C(=O)COC(C)(C)C)[nH]c2ccccc12,-5,-8,1.1,55*,-6,0.5
O=C(CN(C1CCCCC1)S(=O)(=O)c1ccc(Cl)cc1)NCCCO,.,31,0.7,60*,.,0.4
Cc1ccc(-c2nc(CS(=O)(=O)CC(=O)NC3CCCCC3C)c(C)o2)cc1 (stereo not given),54*,27,0.7,22,-21,0.8
Cc1ccc(-c2noc(C3CCN(C(=O)Nc4ccc(C#N)cc4)CC3)n2)o1,9,61*,0.4,83*,-1,0.2
Cc1nc(S(=O)(=O)c2ccc(Cl)cc2)nc2c1CCC2,-11,-23,1.2,26,11,0.7
CCOC(=O)Nc1ccc([N+](=O)[O-])cc1OC,-6,.,.,.,11,.
COC(=O)CSc1ncc(OC)c(OC)n1,-7,8,0.9,-4,9,1
Cn1nnnc1SCCNCc1ccc(Cl)cc1,-5,-14,1.1,84*,-13,0.2
CC(C)c1nnc(NC(=O)C2CCCCC2)s1,-9,.,.,.,-3,.
CC(C)C[C@H](NC(=O)OC(C)(C)C)C(=O)N1CCC(C(=O)N[C@@H](Cc2ccccc2)C(=O)O)CC1,-6,.,.,.,0,.
O=C(NCc1ccccc1)N1CCC(n2cnc3cc(F)ccc32)CC1,3,11,0.9,-2,8,1
CC(C)c1ccc(N(C(=O)c2csnn2)C(C(=O)NC(C)(C)C)c2ccncc2)cc1 (stereo not given),-9,23,0.8,60*,-2,0.4
O=C(Nc1ccccc1)c1ccc(NCCN2CCOCC2)c(S(=O)(=O)N2CCOCC2)c1,-6,6,0.9,8,18,0.9
OCCCCNCc1ccc(OCc2ccc(Cl)cc2)cc1,-5,-13,1.1,-4,11,1
O=c1c2ccccc2nc2c3ccccc3c3nncn3n12,-20,13,0.9,-6,3,1.1
c1ccc(-n2ncc3c(N4CCN(CCOc5cccc6ccccc56)CC4)ncnc32)cc1,-8,76*,0.2,48,4,0.5
O=C(O)c1cc2ccc3ccccc3c2[nH]1,-1,2,1,8,-8,0.9
